Source: PubChem BioAssay (NCATS)
Where “and” joins values, the source holds several entries; their conditions need not be identical. Equal values may be shown once. Records with an inconclusive call do not appear. Entries that show only a call come without a potency. Calls of active or inactive are those of the source. Unless noted, the call rests on the fitted dose curve; in most records, active means well fitted curve in the direction sought with a large enough effect; inconclusive means small, poorly fitted or top-dose-only effect, or another doubt; inactive means no such curve, though single readings can be large; an effect the other way counts as inactive or inconclusive.

Tests used:
[1] = target: Calcium and integrin-binding protein 1 (Homo sapiens) (UniProt Q99828); test: Primary qHTS for Identification of Calcium Integrin Binding Protein 1 (CIB1) Competitor (AID 1508620);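 further: GST tagged CIB1 binding a fluorescein labelled alphaIIb integrin peptide tracer; top concentration of the series differs between compounds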
Calcium and integrin-binding protein 1 (Homo sapiens), sequence (Q99828 whole entry, looked up): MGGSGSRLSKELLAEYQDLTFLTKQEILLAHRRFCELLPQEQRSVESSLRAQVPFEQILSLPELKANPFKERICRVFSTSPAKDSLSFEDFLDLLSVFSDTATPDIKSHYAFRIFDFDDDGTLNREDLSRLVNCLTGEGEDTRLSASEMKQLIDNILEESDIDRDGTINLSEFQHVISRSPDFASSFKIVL
Outline: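 Fluorescence polarization competition: GST-tagged CIB1 (1 uM final) preincubated with compound 15 min at room temperature, then FITC-labelled alphaIIb peptide (100 nM final) added. After 15 min at room temperature, polarization read at Ex 480/Em 540.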

[2] = Primary qHTS for small molecule stabilizers of the endoplasmic reticulum resident proteome: Secreted ER Calcium Modulated Protein (SERCaMP) assay (AID 1508630)
Outline: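 GLuc-SERCaMP-expressing SH-SY5Y cells, pretreated 16 h with compound, are challenged with thapsigargin to empty ER calcium stores; after 4 h, coelenterazine is added directly to the medium and luminescence is imaged.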

[3] = target: Cytochrome P450 2D6 (Homo sapiens) (UniProt P10635); test: Cytochrome P450 family 2 subfamily D member 6 (CYP2D6) small molecule antagonists: luciferase biochemical (cell-free) qHTS assay (AID 1645840; active means well fitted curve in the direction sought with a large enough effect in the repeat runs; an effect the other way counts as inactive or inconclusive; further: nearly all actives have a fitted effect of over 55% in size; further: potency means the concentration at half of the fitted maximal effect)
Cytochrome P450 2D6 (Homo sapiens), sequence (P10635 whole entry, looked up): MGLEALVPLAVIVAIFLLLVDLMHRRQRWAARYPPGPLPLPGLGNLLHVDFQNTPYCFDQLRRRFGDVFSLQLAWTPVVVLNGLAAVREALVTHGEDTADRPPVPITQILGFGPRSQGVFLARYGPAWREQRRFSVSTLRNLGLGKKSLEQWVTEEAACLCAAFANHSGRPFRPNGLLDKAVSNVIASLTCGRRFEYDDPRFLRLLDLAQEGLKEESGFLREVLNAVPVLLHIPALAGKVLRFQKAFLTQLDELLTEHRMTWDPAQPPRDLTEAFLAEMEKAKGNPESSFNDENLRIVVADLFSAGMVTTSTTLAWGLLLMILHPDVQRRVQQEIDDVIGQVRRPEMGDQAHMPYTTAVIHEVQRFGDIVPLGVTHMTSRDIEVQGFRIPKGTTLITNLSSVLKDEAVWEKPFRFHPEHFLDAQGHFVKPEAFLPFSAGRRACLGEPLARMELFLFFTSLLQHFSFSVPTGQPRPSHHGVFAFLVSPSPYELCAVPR
Outline: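 P450-Glo luminescent screen: recombinant CYP2D6 enzyme–proluciferin substrate mix preincubated with compound 10 min at room temperature, then NADPH regeneration added for 1 h at room temperature. Detection reagent added for 20 min; luciferin light read as relative luminescence units.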

[4] = target: Cytochrome P450 2C9 (Homo sapiens) (UniProt P11712); test: Cytochrome P450 family 2 subfamily C member 9 (CYP2C9) small molecule antagonists: luciferase biochemical (cell-free) qHTS assay (AID 1645842; active means well fitted curve in the direction sought with a large enough effect in the repeat runs; an effect the other way counts as inactive or inconclusive; further: nearly all actives have a fitted effect of over 55% in size; further: potency means the concentration at half of the fitted maximal effect)
Cytochrome P450 2C9 (Homo sapiens), sequence (P11712 whole entry, looked up): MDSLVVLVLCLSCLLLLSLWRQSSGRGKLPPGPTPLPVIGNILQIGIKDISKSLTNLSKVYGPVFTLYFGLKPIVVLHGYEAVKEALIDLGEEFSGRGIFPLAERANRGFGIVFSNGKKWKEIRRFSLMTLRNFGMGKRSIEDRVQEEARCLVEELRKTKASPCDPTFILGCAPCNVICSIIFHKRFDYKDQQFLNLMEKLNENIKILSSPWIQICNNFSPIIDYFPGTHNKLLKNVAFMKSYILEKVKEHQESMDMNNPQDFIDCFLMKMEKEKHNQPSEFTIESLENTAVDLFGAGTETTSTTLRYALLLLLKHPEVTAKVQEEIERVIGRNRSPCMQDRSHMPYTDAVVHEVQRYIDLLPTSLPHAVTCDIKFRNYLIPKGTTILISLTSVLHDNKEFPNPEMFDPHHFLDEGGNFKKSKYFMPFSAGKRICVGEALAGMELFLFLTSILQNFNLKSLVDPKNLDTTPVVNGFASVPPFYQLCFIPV
Outline: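 Luminescence, after 20 min with luciferin detection reagent, reflected CYP2C9 turnover during a 1 h NADPH-driven reaction at 37C. Enzyme-substrate mix contained 0.4% bovine serum albumin and was preincubated with compound 10 min at room temperature.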

[5] = target: Cytochrome P450 3A4 (Homo sapiens) (UniProt P08684); test: Cytochrome P450 family 3 subfamily A member 4 (CYP3A4) small molecule antagonists: luciferase qHTS assay (AID 1645841; active means well fitted curve in the direction sought with a large enough effect in the repeat runs; an effect the other way counts as inactive or inconclusive; further: nearly all actives have a fitted effect of over 45% in size)
Cytochrome P450 3A4 (Homo sapiens), sequence (P08684 whole entry, looked up): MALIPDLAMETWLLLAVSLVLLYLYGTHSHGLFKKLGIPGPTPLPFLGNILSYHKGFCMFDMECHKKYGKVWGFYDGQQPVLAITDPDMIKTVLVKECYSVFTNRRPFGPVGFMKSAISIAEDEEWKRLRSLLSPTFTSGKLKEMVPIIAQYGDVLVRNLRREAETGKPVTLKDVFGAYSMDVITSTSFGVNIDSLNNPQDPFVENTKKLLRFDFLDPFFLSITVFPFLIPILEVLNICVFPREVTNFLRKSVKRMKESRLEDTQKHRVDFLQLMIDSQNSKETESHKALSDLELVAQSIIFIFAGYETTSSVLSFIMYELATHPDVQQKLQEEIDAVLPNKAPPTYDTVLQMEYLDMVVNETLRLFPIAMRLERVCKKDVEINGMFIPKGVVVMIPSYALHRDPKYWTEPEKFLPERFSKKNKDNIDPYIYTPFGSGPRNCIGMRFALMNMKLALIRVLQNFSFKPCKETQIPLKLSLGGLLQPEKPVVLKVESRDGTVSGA
Outline: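 P450-Glo CYP3A4 enzyme with proluciferin substrate preincubated 10 min with compound at room temperature, then NADPH regeneration 1 h. Luciferin detection reagent added for 20 min; luminescence recorded. Ketoconazole positive control.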

[6] = target: N-terminal Xaa-Pro-Lys N-methyltransferase 1 (Homo sapiens) (UniProt Q9BV86); test: Confirmatory qHTS for Inhibitors of N-terminal methyltransferase 1 (NTMT1): MTaseGlo Assay (AID 1645874);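 further: luminescence from SAH made as NTMT1 methylates SPKRIA peptide using SAM; series mostly up to about 100 µM; nearly all actives have a fitted effect of over 65% in size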
N-terminal Xaa-Pro-Lys N-methyltransferase 1 (Homo sapiens), sequence (Q9BV86 whole entry, looked up): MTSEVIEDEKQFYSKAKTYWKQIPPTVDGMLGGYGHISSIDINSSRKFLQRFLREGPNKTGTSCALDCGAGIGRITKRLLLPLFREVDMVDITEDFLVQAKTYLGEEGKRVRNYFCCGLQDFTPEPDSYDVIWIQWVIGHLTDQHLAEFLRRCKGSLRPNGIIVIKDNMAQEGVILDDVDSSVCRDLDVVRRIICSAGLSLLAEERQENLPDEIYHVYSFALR
Outline: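 Luminescent MTase-Glo read-out of SAH. 125 nM NTMT1, 100 uM SAM, 1 uM SPKRIA substrate, 30 min RT reaction after 15 min compound preincubation. Normalized to no-enzyme and DMSO controls; Hill fit.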

Compound	outcome [1]	Potency [2]	Potency [3]	Potency [4]	outcome [5]	Potency [6]
CCOc1ccccc1OCCNC(C)Cc1ccc(OC)c(S(N)(=O)=O)c1 (stereo unspecified)	inactive	inactive	10.7 µM (active)	inactive	–	–
Cn1cncc1[C@@](N)(c1ccc(Cl)cc1)c1ccc2c(c1)c(-c1cccc(Cl)c1)cc(=O)n2C	inactive	inactive	16.9 µM (active)	0.169 µM (active)	–	–
COc1cc(=C2C=c3ccccc3=N2)[nH]c1=Cc1[nH]c(C)cc1C	inactive	inactive	–	–	–	–
CC1=C(CO)C(=O)O[C@@H]([C@@H](C)[C@H]2CC[C@H]3[C@@H]4C[C@H]5O[C@]56[C@@H](O)C=CC(=O)[C@]6(C)[C@@H]4CC[C@]23C)C1	inactive	inactive	–	–	–	–
CC(O)C1C(=O)N2C(C(=O)O)=C(SC3CNC(C(=O)N(C)C)C3)C(C)C12 (stereo unspecified)	inactive	inactive	–	–	–	–
Nc1ccc(S(=O)(=O)Nc2ncccn2)cc1	inactive	inactive	inactive	inactive	inactive	–
O=C(C=Cc1cccc(S(=O)(=O)Nc2ccccc2)c1)NO	inactive	inactive	–	–	–	–
C=CC(=O)Nc1cccc(Oc2nc(Nc3ccc(N4CCN(C)CC4)cc3OC)ncc2Cl)c1	inactive	inactive	23.9 µM (active)	13.5 µM (active)	–	–
COc1ccc(-c2cc3c(C)nc(N)nc3n(C3CCC(OCCO)CC3)c2=O)cn1 (stereo unspecified)	inactive	inactive	inactive	5.35 µM (active) and 4.25 µM (active)	–	inactive
O=C(Nc1ncc(-c2cc(C(F)F)nn2-c2c(Cl)cccc2Cl)s1)C1CC1	inactive	inactive	10.7 µM (active)	6.74 µM (active)	–	–
COc1cc2c(Oc3ccc(-c4cnc(Nc5ccc(F)cc5)n(C)c4=O)cc3F)ccnc2cc1OCCCN1CCOCC1	inactive	inactive	inactive	inactive	–	–
Cc1cc(N2CCOCC2)cc2[nH]c(-c3c(NC[C@@H](O)c4cccc(Cl)c4)cc[nH]c3=O)nc12	inactive	inactive	–	–	–	inactive
CCNC(=O)Nc1ccc2ncc(Nc3ccc(C)cc3)nc2n1	inactive	inactive	inactive	inactive	–	–
CS(=O)(=O)c1ccc(-c2cnc(N)c(C(=O)Nc3ccccc3)n2)cc1	inactive	inactive	inactive	12 µM (active)	–	–
Nc1ncnc2c1c(-c1cccc(OCc3ccccc3)c1)cn2C1CC(CN2CCCC2)C1 (stereo unspecified)	inactive	inactive	12 µM (active)	16.9 µM (active)	–	–
Nc1nccc(Oc2ccc(NC(=O)c3c[nH]cc(-c4ccc(F)cc4)c3=O)cc2F)c1Cl	inactive	inactive	3.38 µM (active)	8.49 µM (active)	–	–
CCCCOc1c(C(=O)c2c(F)cc(C)cc2F)cnc2n[nH]cc12	inactive	–	inactive	–	–	–
C[C@H]1C[C@@H]2[C@@H]([C@@H](O)C[C@@]3(C)[C@H]2CC[C@]3(O)C(=O)CO)[C@@]2(C)C=CC(=O)C=C12	–	inactive	–	–	–	–
CC(C)c1cc(C(=O)N2Cc3ccc(CN4CCN(C)CC4)cc3C2)c(O)cc1O	inactive	inactive	inactive	12 µM (active)	–	–
O=C(O)CO.[NH2-].[NH2-].[Pt+2]	–	inactive	–	–	–	–

Compound	outcome [1]	Potency [2]	Potency [3]	Potency [4]	outcome [5]	Potency [6]
COc1cc2c(Oc3ccc(NC(=O)C4(C(=O)Nc5ccc(F)cc5)CC4)cc3F)ccnc2cc1OCCCN1CCOCC1	inactive	inactive	–	3.01 µM (active)	–	–
Cc1cnc(-c2cnc(NCCNc3ccc(C#N)cn3)nc2-c2ccc(Cl)cc2Cl)[nH]1	inactive	inactive	1.51 µM (active)	1.51 µM (active)	–	–
CS(=O)(=O)N1CCN(Cc2cc3nc(-c4cccc5[nH]ncc45)nc(N4CCOCC4)c3s2)CC1	–	inactive	–	–	–	–
CC1(C)CC(=O)c2c(C(F)(F)F)nn(-c3ccc(C(N)=O)c(NC4CCC(OC(=O)CN)CC4)c3)c2C1 (stereo unspecified)	inactive	inactive	15.1 µM (active)	2.68 µM (active)	–	–
CNC(=O)c1ccccc1Nc1nc(Nc2ccc(N3CCOCC3)cc2OC)ncc1Cl	inactive	inactive	–	0.301 µM (active)	–	–
CC1(O)CC(c2nc(-c3ccc4ccc(-c5ccccc5)nc4c3)c3c(N)nccn23)C1 (stereo unspecified)	inactive	inactive	–	2.13 µM (active) and 952 nM (active)	–	–
COc1cc2c(NC3CCN(C(C)C)CC3)nc(C3CCCCC3)nc2cc1OCCCN1CCCC1	inactive	inactive	–	–	–	inactive
COC(=O)[C@]12CCC(C)(C)C[C@@H]1[C@@H]1C(=O)C=C3[C@@]4(C)C=C(C#N)C(=O)C(C)(C)[C@@H]4CC[C@@]3(C)[C@]1(C)CC2	–	inactive	–	–	–	–
CN(C)Cc1c(C(=O)NCCOc2ccc(C(=O)NO)cc2)oc2ccccc12	inactive	inactive	1.69 µM (active)	inactive	–	–
c1ccc2c(CCNc3ccc(Nc4ccncc4)cc3)c[nH]c2c1	inactive	inactive	0.477 µM (active)	2.68 µM (active)	–	–
C=C1C(=CC=C2CCC[C@]3(C)[C@@H]([C@H](C)C=C[C@H](C)C(C)C)CC[C@@H]23)C[C@@H](O)C[C@@H]1O	inactive	inactive	–	9.52 µM (active)	–	–
O=C(C=Cc1c(C(=O)O)[nH]c2cc(Cl)cc(Cl)c12)Nc1ccccc1	–	inactive	–	–	–	–
Cc1cnc(Nc2ccc(F)cc2Cl)nc1-c1c[nH]c(C(=O)N[C@H](CO)c2cccc(Cl)c2)c1	inactive	inactive	8.49 µM (active)	3.38 µM (active)	–	–
O=C(Nc1nc2cccc(-c3ccc(CN4CCS(=O)(=O)CC4)cc3)n2n1)C1CC1	inactive	inactive	inactive	inactive	–	–
COc1cccc2c(NCc3ccccc3)nc(-n3c(N)nc4ccccc43)nc12	inactive	inactive	1.9 µM (active)	6.74 µM (active)	–	–
COc1cc(Nc2ncc(F)c(Nc3ccc4c(n3)N(COP(=O)(O)O)C(=O)C(C)(C)O4)n2)cc(OC)c1OC	inactive	inactive	inactive	10.7 µM (active)	–	–
Clc1cccc(-n2nnnc2NCc2ccccc2Oc2ccccn2)c1Cl	–	–	5.35 µM (active)	6.01 µM (active)	–	–
Nc1ccn([C@@H]2CS[C@H](CO)O2)c(=O)n1	inactive	inactive	inactive	inactive	–	–
CN(C)c1nc(Cc2ccc(NC(=O)c3ccc4ccccc4c3)cc2)nc(Cl)c1CC(=O)O	inactive	–	inactive	–	–	–
NC1(Cc2ccc(Cl)cc2)CCN(c2ncnc3[nH]ccc23)CC1	inactive	inactive	–	inactive	–	–
